# Screening data deposited in PubChem BioAssay by several laboratories.
# The list is not random: actives were taken first. Their share in the collection is about 3.3%.
# TPT1 inhibitor – inhibitors of Candida albicans tRNA 2'-phosphotransferase TPT1; hit rate 0.81% among 300,000; recombinant caTPT1, FP RNA substrate dephosphorylation; inhibition, % at 5 µM;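 active = inhibition above the mean of all tested compounds plus 3 SD, set per screening campaign, cut at about 24% in these data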;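 also: plate controls were DMSO alone for no effect and ferristatin control at 100 nM for full effect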
# CendR NRP1 mod – modulators of CendR peptide binding to human neuropilin-1; inhibition, % at 25 µM; O14786; hit rate 0.85% among 360,000; AID 602438; FAM-RPARPAR peptide binding to NRP-1, fluorescence polarization;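 active = inhibition or corrected inhibition above about 18%, plus a signal ratio from 0.5 to 1.5, limit read from the data, passing the limit was not always enough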
# Rpn11 block – blocks the human proteasome subunit Rpn11 | O00487 | human 26S proteasome, Ub4-pepOG fluorescence polarization; 20S core pre-blocked with epoxomicin | inhibition, % at 20 µM | hit rate 0.59% among 360,000 | AID 588493;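 active = inhibition at 20 µM, scaled to each plate's controls, above about 33%, limit read from the data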
# Target sequence (O00487 whole entry, looked up): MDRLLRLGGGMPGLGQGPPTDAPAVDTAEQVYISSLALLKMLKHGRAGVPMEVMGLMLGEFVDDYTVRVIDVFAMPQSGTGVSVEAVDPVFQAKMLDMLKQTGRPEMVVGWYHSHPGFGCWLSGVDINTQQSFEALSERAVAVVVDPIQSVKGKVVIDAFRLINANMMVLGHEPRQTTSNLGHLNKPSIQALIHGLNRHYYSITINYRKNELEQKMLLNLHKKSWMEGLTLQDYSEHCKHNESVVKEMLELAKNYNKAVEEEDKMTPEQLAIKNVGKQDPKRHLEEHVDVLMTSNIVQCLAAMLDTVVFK
# CTSL1 counter – counter-screen for PFM18AAP inhibitors: inhibitors of F. hepatica cathepsin L1; recombinant F. hepatica cathepsin L1, Z-Leu-Arg-MCA fluorescence; inhibition, % at 5.96 µM; hit rate 0.49% among 300,000; AID 1906;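 active = inhibition above the mean of all tested compounds plus 3 SD, set per screening campaign, cut at about 17% in these data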;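 also: 0% = plate median of test compound wells and 100% = 1 µM Z-Phe-Ala-diazomethylketone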
# PHOSPHO1 inh – blocks human PHOSPHO1 phosphatase activity. Q8TCT1. recombinant PHOSPHO1, absorbance phosphatase assay. inhibition, % at 13.3 µM. hit rate 1.1% among 290,000; in the data active = inhibition above about 60%
# Target sequence (Q8TCT1 whole entry, looked up): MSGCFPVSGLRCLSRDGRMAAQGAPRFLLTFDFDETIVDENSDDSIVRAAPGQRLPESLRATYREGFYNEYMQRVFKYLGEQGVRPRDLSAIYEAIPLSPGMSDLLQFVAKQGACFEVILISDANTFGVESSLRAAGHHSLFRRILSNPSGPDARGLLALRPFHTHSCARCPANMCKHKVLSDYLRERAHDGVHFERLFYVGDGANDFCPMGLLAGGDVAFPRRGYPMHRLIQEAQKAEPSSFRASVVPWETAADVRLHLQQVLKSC
# HNF4A DNA FP – change in binding of human HNF4 alpha to DNA. HNF4a-FITC DNA binding, fluorescence polarization, 1 h. activity change, % at 10 µM. hit rate 0.3% among 360,000; in the data active = activity change above about 30%, passing the limit was not always enough
# Numbers without * were called inactive; · = not tested or not shown.
SMILES,TPT1 inhibitor,CendR NRP1 mod,Rpn11 block,CTSL1 counter,PHOSPHO1 inh,HNF4A DNA FP
CCN(CC)N=Nc1[nH]nc2nc(C)cc(C)c12,-0.6,14.2,2.5,0.7,68.9*,-0.6
COc1cc(/C=C2\COC/C(=C\c3cc(OC)c(OC)c(OC)c3)C2=O)cc(OC)c1OC,·,5.3,0.3,·,21.0,2.3
C1CCC(n2nnnc2CN2CCCC2)CC1,2.4,-14.2,-0.7,0.3,18.2,4.5
Cc1ccccc1S(=O)(=O)NC(=O)C1(C)CCN1C(=O)C(C)(C)c1ccccc1 (centres undefined),·,-7.5,-9.4,·,·,38.8*
CCOc1ccc(-c2nnc3ccc(SCc4ccc(C(=O)OC)o4)nn23)cc1,-2.3,0.0,-0.9,3.4,95.4*,4.1
CCn1c(-c2ccsc2)nc2c1c(=O)[nH]c(=O)n2Cc1ccccc1,-0.3,-4.2,6.6,2.5,-1.6,7.9
CCOc1ccc(OCc2ccc(C(=O)N3CCCC3)o2)cc1,0.2,-3.3,-5.5,-4.9,1.8,1.4
Cc1ccc(NC(=O)CSc2nnc(-c3ccco3)c(-c3ccco3)n2)cc1,-2.3,-0.3,3.2,7.8,60.2*,-12.3
CCOc1cc2[nH]c(=S)n(C3CC3)c(=O)c2cc1OCC,0.5,-22.9,-10.2,1.3,5.5,2.3
COc1ccccc1Nc1ccc2c(O)cc(S(=O)(=O)O)cc2c1,·,71.0*,37.2,·,·,-54.8
Nn1c(-c2ccc(F)cc2)nc2ccccc2c1=O,-3.0,6.7,-6.4,0.0,28.0,-0.2
CN(c1ccccc1C(=O)N1CCN(c2cccc(Cl)c2)CC1)S(C)(=O)=O,1.7,2.9,-4.0,-0.2,-28.3,-2.2
Cc1cccc(NC(=O)c2ccc(OCc3c(C)noc3C)cc2)c1,·,28.8*,1.2,·,·,7.4
CC(C)Cn1c(N)c(C(=O)CSc2nc3ccccc3n2C)c(=O)n(C)c1=O,-0.4,-1.7,24.5,-7.1,-22.6,47.8*
O=C(Nc1ccc(Cl)cc1)c1cncs1,3.5,7.6,4.1,-1.3,24.1,0.4
CCOC(=O)C1(Cc2cccc(F)c2)CCN(Cc2ccon2)CC1,-1.2,30.4*,2.7,2.3,41.2,3.9
CNS(=O)(=O)c1cccc(C(=O)OCC(=O)NC2CCCC(C)C2C)c1 (centres undefined),·,12.1,4.8,·,·,0.5
Cc1oc(-c2ccccc2Cl)nc1CS(=O)CC(=O)N1CCN(c2ccccc2)CC1 (centres undefined),-2.5,2.4,3.9,-1.2,52.9,0.8
Cc1ccc2nc3c(cc(C(=O)NC4CCS(=O)(=O)C4)n3Cc3ccccc3)c(=O)n2c1 (centres undefined),-0.8,2.2,2.6,4.3,61.6*,4.1
Cc1cccc(N(C(=O)c2csnn2)C(C(=O)NC2CCCCC2)c2ccccn2)c1C (centres undefined),6.2,-1.6,1.0,6.1,26.5,-2.7
Cn1c(=Nc2ccc(N3CCOCC3)cc2)ccc2ccccc21,-6.0,13.0,-3.4,-3.3,95.7*,0.2
Cc1cc(C)c2oc(=O)cc(CN3CCC(C)CC3)c2c1,-0.1,-9.7,-0.2,2.9,-7.8,1.8
O=C(CN1CCN(c2ccc(F)cc2)CC1)c1ccc2c(c1)OCO2,3.7,-3.8,1.0,-3.7,13.5,-1.1
O=S(=O)(NCC(c1cccnc1)N1CCN(Cc2ccccc2)CC1)c1cc(F)ccc1F (centres undefined),-0.8,-21.0,-4.4,-0.8,70.6*,5.0
NS(=O)(=O)c1ccc(N2N=C(c3ccccc3)CC2c2ccccc2Br)cc1 (centres undefined),·,-6.1,1.4,·,·,2.3
SMILES,TPT1 inhibitor,CendR NRP1 mod,Rpn11 block,CTSL1 counter,PHOSPHO1 inh,HNF4A DNA FP
C=CCSc1nnc(-c2ccccc2N=Cc2c(C)[nH]n(-c3ccccc3)c2=O)c(=O)[nH]1,-1.9,-1.8,2.4,5.2,68.6*,1.3
Cc1cccc(C(=O)NC(=S)NNC(=O)c2cccs2)c1,0.0,-5.4,3.7,-1.1,88.2*,-0.1
Cc1cc(N2CCN(C(C(=O)NC3CCCC3)c3ccc(-c4ccccc4)cc3)CC2)c2ccccc2n1 (centres undefined),·,19.5,·,·,·,1.4
Nc1ccc2c(O)cc(S(=O)(=O)O)cc2c1,·,27.8*,31.2,·,·,-14.7
Cc1cc(Cl)c(S(=O)(=O)NC2CCCCC2)cc1OCC(=O)Nc1nncs1,-2.6,0.6,5.4,-1.1,-0.8,-4.0
COc1ccc(C(=O)Nc2ccccc2C(=O)NC(C(=O)NCc2ccco2)C(C)C)cc1 (centres undefined),-5.5,-25.1,1.8,48.4*,-2.3,-5.1
COc1ccc(CN(C)C(=O)CNC(=O)c2sc3ccccc3c2Cl)c(OC)c1OC,·,45.8*,5.6,·,·,0.8
CCc1ccc(NC(=S)N2CCCCCCC2)cc1,1.6,2.2,-5.8,-0.4,68.1*,4.6
CCOCc1nnc(NC(=O)c2cc(Cl)ccc2OC)s1,-2.1,-2.4,-2.8,1.2,97.4*,2.8
c1cncc(-c2ccc3ncnc(NCc4ccc5c(c4)OCO5)c3c2)c1,·,15.7,0.3,·,·,6.0
O=C(CCc1nnc(CCCCc2ccccc2)o1)NCCN1CCCCC1=O,-1.8,5.7,8.1,-2.9,60.1*,4.0
CCn1c(=Nc2ccc(N3CCOCC3)cc2)ccc2ccccc21,-2.9,15.5,3.0,1.5,-27.4,-2.3
COc1ccccc1C1CCN(C(=O)c2cccc([N+](=O)[O-])c2)CC1,-0.6,4.9,-3.6,0.0,-12.7,-4.8
COc1ccc(NC2CCCN(C(=O)c3cc4ncccn4n3)C2)cc1 (centres undefined),-0.9,-0.8,-7.7,-3.8,1.5,2.4
O=C(Nc1ccc2c(c1)CCC2)c1ccc(F)c(S(=O)(=O)N2CCOCC2)c1,-0.5,25.3*,4.9,1.4,-23.9,-2.5
Cc1ccc(NC(=O)COC(=O)CCc2c(C)nc3ncnn3c2C)cc1,·,23.0,-1.8,·,·,-4.4
CCN(CC)c1ccc(NC(=O)c2ccco2)cc1,-4.6,10.5,-4.4,5.6,61.1*,-0.4
CS(=O)(=O)c1ccc(Cl)c(NC(=O)C2CCCCN2S(=O)(=O)c2ccccc2)c1 (centres undefined),·,7.5,0.4,·,·,1.0
O=C(NCc1ccccc1)C1=C[C@H](C2CCCCC2)C[C@H](OCc2ccc(CO)cc2)O1,1.1,18.5*,0.1,2.5,13.5,5.5
